High-throughput results (PubChem BioAssay)
hNpr1 antagonist: blocks ANP-stimulated signaling of human Npr1 receptor; AID 1347048; Potency, µM (titrated, usually from 46.3 µM), inactives show top-dose activity change, negative = inhibition, usual class: inhibitors; hit rate 1.6% among 76,000; HEK293 hNpr1 GloSensor cGMP, ANP-stimulated luminescence; P16066; calls by dose curve; also: nearly all actives have a fitted effect of over 60% in size
Target sequence (P16066 whole entry, looked up): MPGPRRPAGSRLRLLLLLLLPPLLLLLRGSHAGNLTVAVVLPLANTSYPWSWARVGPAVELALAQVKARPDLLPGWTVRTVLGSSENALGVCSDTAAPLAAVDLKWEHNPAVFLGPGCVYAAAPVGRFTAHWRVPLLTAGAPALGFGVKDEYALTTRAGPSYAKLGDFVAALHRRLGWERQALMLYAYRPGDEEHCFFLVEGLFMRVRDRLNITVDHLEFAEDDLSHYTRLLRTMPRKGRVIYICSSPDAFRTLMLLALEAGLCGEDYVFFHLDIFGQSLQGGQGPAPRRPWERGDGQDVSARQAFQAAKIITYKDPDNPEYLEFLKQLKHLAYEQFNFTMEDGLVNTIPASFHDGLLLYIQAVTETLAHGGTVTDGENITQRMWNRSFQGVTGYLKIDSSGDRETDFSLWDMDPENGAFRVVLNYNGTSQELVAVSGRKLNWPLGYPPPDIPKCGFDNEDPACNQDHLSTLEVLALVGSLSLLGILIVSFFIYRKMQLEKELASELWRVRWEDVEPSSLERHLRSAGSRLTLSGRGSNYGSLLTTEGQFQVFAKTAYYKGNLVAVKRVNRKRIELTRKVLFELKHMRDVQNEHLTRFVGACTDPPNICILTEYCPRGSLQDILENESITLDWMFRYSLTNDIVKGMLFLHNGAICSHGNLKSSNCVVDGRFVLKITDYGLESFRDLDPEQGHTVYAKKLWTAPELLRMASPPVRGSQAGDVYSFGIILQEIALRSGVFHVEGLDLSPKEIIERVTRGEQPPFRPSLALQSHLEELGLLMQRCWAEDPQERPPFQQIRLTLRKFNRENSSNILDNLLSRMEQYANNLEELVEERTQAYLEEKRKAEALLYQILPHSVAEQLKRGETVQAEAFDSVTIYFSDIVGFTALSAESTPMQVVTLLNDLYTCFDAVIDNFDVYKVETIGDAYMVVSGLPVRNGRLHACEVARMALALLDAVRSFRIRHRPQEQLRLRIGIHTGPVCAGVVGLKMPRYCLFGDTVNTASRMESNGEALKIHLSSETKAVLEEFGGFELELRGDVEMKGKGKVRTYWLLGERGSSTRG
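HEK293 cells stably expressing human Npr1 and cGMP GloSensor pGS-40F, loaded 2 h with 2% GloSensor reagent, given compound 30 min at room temperature. Luminescence read before and 20 min after 0.1 nM hNppA.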
FLuc inh: inhibitors of firefly (Photinus pyralis) luciferase | P08659 | purified P. pyralis luciferase, luminescence, biochemical | Potency, µM (doses to about 115 µM), hits mostly inhibitors | hit rate 2.5% among 76,000 | AID 1347043; also: nearly all actives have a fitted effect of over 65% in size
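FLuc 10nM, D-luciferin 10uM, ATP 10uM, Mg acetate 10mM, Tris acetate pH 7.5, Tween/BSA; cpd qHTS; enzyme added last; CCD luminescence.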
GPT2 inh: inhibitors of human GPT2 alanine aminotransferase. Recombinant GPT2, coupled pyruvate oxidase/HRP Amplex Red fluorescence. Potency, µM (highest dose often 57.7 µM), without a hit: at the top dose activity change, negative = inhibition, most hits filed as inhibitors. hit rate 0.25% among 100,000; also: nearly all actives have a fitted effect of over 60% in size
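Inhibition is scored from Amplex Red fluorescence generated when pyruvate oxidase and HRP act on pyruvate released by GPT2. Reactions contain 10ng/uL enzyme, 250uM a-KG and 2mM L-alanine and run 30 min at room temperature.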
HEK cytotox: cytotoxic compounds in HEK 293 cells; AID 1345083; Potency, µM (doses to about 115 µM), inactives show top-dose activity change, negative = cytotoxicity, hits mostly inhibitors; HEK 293 viability, ATP luminescence (CellTiter-Glo), 48-72 h; hit rate 6.6% among 94,000; also: nearly all actives have a fitted effect of over 60% in size
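250 HEK 293 cells/well; compound by pintool; incubated 48 or 72 hr at 37 degree Celsius; CellTiter-Glo added, 10 min RT, luminescence imaged.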
3T3 cytotox: cytotoxic compounds in NIH 3T3 cells. NIH 3T3 viability, CellTiter-Glo ATP luminescence, 48-72 h. Potency, µM (titrated, usually from 96.7 µM), for inactives: at the top dose activity change, negative = cytotoxicity, actives largely listed as inhibitors. hit rate 4.3% among 94,000. AID 1345082; also: nearly all actives have a fitted effect of over 55% in size
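First NIH 3T3 cells are plated at 400 cells/well; next compound is pinned in; then plates incubate 48 or 72 hr at 37 °C; finally CellTiter-Glo is added and luminescence read after 10 min.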
* marks the source's active call; other numbers are inactive results; i = inactive; ? = inconclusive; nt = no result given; [ ] = dose if it differs, or a comment. Only some compounds are listed: those with a hit (about 10% of all), similar ones and a draw of the others. Unless noted, calls follow the shape of the dose curve; as a rule, active = well fitted curve in the direction sought with a large enough effect; inconclusive = small, poorly fitted or top-dose-only effect, or another doubt; inactive = no such curve, though single readings can be large; an effect the other way counts as inactive or inconclusive. % is scaled to controls: 0 for no effect and ±100 for the full control effect; potency is read from the fitted curve at half-maximal effect.

SMILES	hNpr1 antagonist	FLuc inh	GPT2 inh	HEK cytotox	3T3 cytotox
COc1ccccc1CN1CC(c2noc(CCC(=O)c3ccc(C)cc3)n2)CC1=O (centres undefined)	-21%	i	i	?	?
CNC(=O)c1ccccc1Nc1cc(Nc2ccc(N3CCOCC3)cc2OC)ncc1C(F)(F)F	nt	nt	22µM*	nt	nt
COc1ccc(C(=O)N2C[C@@H](F)[C@@H](OCc3nc4ccccc4o3)C2)cc1	0%[70.6 µM]	i	-13%[88.5 µM]	100µM*	-30%[174 µM]
O=C(Nc1ccccc1)O[C@@H]1CO[C@H]2[C@@H]1OC[C@@H]2NC(=O)C1CCC1	?	i	-6%[88.5 µM]	?	-29%[174 µM]
Cc1cccc(NC(=O)c2cc3c(N4CCSCC4)nc(C)cn3n2)c1	-5%	i	i	40µM*	?
O=C(CN1C(=O)NC(c2ccccc2Cl)C2=C1COC2=O)Nc1cccc(F)c1 (centres undefined)	-17%	?	-5%	?	-28%
COc1ccc(OC)c(NC(=O)Cn2cccc2-c2nc(-c3ccc4c(c3)OCO4)no2)c1	-13%	i	4%	35µM*	?
CC(C)NC(=O)Nc1ccc([C@H]2OCC(=O)N(C)[C@@H]2CO)cc1	4%[70.6 µM]	i	2%[88.5 µM]	i	i
COc1ccc(NC(=O)C2(C)CCc3cnc(Nc4ccccc4)nc32)cn1 (centres undefined)	-19%[70.6 µM]	i	-4%[88.5 µM]	100µM*	?
O=C(C1CCCN([S+](=O)([O-])c2cccc(C(F)(F)F)c2)C1)N1CCCC(c2nc3ccncc3[nH]2)C1 (centres undefined)	nt	nt	-5%	45µM*	?
Cc1cc(C)c(CNC(=O)c2nc(-c3ccnn3C)cc3c2ccn3C(C)C)c(=O)[nH]1	-1%[70.6 µM]	i	?	?	89µM*
O=C1NC(=NC2CCCCC2)C2(CCN(Cc3ccc(F)cc3)C2)N1c1cccnc1 (centres undefined)	nt	nt	-4%	i	40µM*
OC(c1cccc(C(F)(F)F)c1)c1nc(Nc2ccc(N3CCOCC3)cc2)n[nH]1 (centres undefined)	?	35µM*	?	?	-16%[138 µM]
CC(=O)N1CCC2(CC1)CCN(Cc1cccs1)c1ccccc1O2	3%	i	4%	?	-32%
COc1cccc(C(=O)NC2CCN(c3nccc(Nc4ccccc4F)n3)CC2)c1	nt	nt	i	?	?
COc1cc(-c2nc(CN3CCCC(CN)C3)c(C)o2)cc2c1OCO2 (centres undefined)	-3%	i	?	40µM*	?
O=C(NCc1ccc(F)cc1)c1ccc2nnc(-c3cccc(C(F)(F)F)c3)n2c1	nt	nt	i	40µM*	?
CCOc1ccc(C(=O)N2CCC3(CC2)CN(C2CCC2)CC3COC)cc1 (centres undefined)	-20%	i	?	?	-16%
Cc1ncoc1C(=O)N[C@@H]1CN(S(C)(=O)=O)C[C@H]1CN(C)C	8%	i	i	-10%	-8%
CC(C)(Oc1nn(CC2CCOCC2)c2ccccc12)C(=O)NCc1ccncc1	0%[70.6 µM]	i	-1%[88.5 µM]	-11%[172 µM]	?
CNC(=O)c1cc(C2CC2)nc2c1c(C1CCN(C(=O)N3CCOCC3)CC1)nn2C	nt	nt	nt	i	i
CC(C)(C)CC(=O)N1CCN2C(=O)c3cc(-c4ccc(Cl)cc4)ccc3NC(=O)[C@H]2C1	-14%	i	-24%	40µM*	?
CC(C)OCCCNC(=O)CNC(=O)c1ccc(-c2cnc3ccccc3c2)cc1	nt	nt	nt	-28%	-12%
CCCC(=O)N1Cc2ccccc2CC2(CCCN(C)C2)C1 (centres undefined)	nt	nt	i	89µM*	?
Cc1nn(-c2ccccc2)c2c1C(C(C)C)N(C1CN(C(=O)Cc3cccc(Cl)c3)C1)C2=O (centres undefined)	nt	nt	nt	25µM*	25µM*
SMILES	hNpr1 antagonist	FLuc inh	GPT2 inh	HEK cytotox	3T3 cytotox
O=C(Cc1ccc(F)cc1)N1CCC(c2n[nH]c(=O)n2Cc2ccc(F)cc2)CC1	0%	i	i	-4%	-3%
CC(C)Oc1ccc(CNC(=O)c2ccc(Cn3ccn4nc5c(c4c3=O)CCCC5)cc2)cc1	?	i	-16%	35µM*	?
O=C(NCc1ccccc1Cl)c1ccc(CN2C(=O)NC3(CCOCC3)C2=O)cc1	-23%	i	i	-22%	-19%
CC(C)NC(=O)N1CCCC(c2nc(C(C)C)no2)CCNC(=O)CC1 (centres undefined)	3%	i	i	i	4%
O=C(NCC1CCCN(C(=O)c2ccc3[nH]ccc3c2)C1)c1ccc(-c2ccccc2)cc1 (centres undefined)	11µM*	?	-4%	18µM*	?
COc1ccc(CC(=O)N[C@@H]2CN(C)C[C@H]2CN(C)C)cc1	6%	i	0%	i	4%
O=C(NCc1ccccc1)c1cnc2n1CCN(Cc1cccs1)CC2	3%[70.6 µM]	i	-1%[88.5 µM]	?	32µM*
O=C1[C@H]2CC[C@H](CN(Cc3ccc(-n4ccnc4)cc3)C2)N1CC1CCC1	?	i	i	?	40µM*
O=C(NC1CCN(c2cc(-c3ccccc3)[nH]n2)CC1)c1ccc2ccccc2n1	-24%	i	i	50µM*	28µM*
COc1cccc(-c2cccc(C(=O)N3CCN([S+](=O)([O-])c4ccccc4)CC3)c2)c1	nt	nt	i	35µM*	?
O=C1Nc2ccccc2CN(Cc2ccc(C(F)(F)F)cc2)C12CCNCC2	nt	nt	5%	28µM*	22µM*
CCC(CC)C(=O)NCc1cccnc1Oc1cccc(C(F)(F)F)c1	1%	i	i	?	-24%
O=C(NCCCc1ccccc1)c1ccc2oc(-c3cccnc3)nc2c1	nt	nt	-14%	?	?
O=C(Nc1cccnc1)[C@@H]1C[C@H](c2ccc(F)cc2)N(Cc2ccccc2Cl)C1	-24%[70.6 µM]	i	-5%[88.5 µM]	40µM*	45µM*
COC(=O)C1=CN(CC(=O)Nc2cccc(F)c2)S(=O)(=O)N=C1C	4%	i	4%	4%	i
O=C(NCc1ccc(F)cc1)c1cn2cc(-c3ccc(F)cc3)sc2n1	nt	nt	i	?	?
CC(C)c1nc2c(c(-c3ccc(O)cc3)n1)CN(Cc1ccc(F)cc1)CC2	2%	i	3%	89µM*	?
